# PriA SSB inh: K. pneumoniae PriA-SSBct interaction inhibition; AlphaScreen SSBct-PriA binding, biotinylated peptide; 0.6% of 430,000 active; inhibition, % at 33 µM; in the data active means inhibition mostly above about 37%, no sharp cut-off; inactive means mostly below about 20%;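 further: plate controls were negative control peptide for no effect and reference peptide for full effect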
# PrP 5UTR inh: suppresses PrP 5' UTR mRNA reporter expression; 0.35% of 340,000 active; inhibition, % (test concentration not listed); AID 488862; cell-based PrP 5' UTR mRNA reporter, plate reader; in the data active means inhibition above about 52%; further: 0 = median of the neutral control wells
# MazF activator: increases E. coli MazEF RNase cleavage of RNA | P0AE70 | FAM/BHQ RNA-DNA oligo cleavage fluorescence, 5 h | activation, % at 20 µM | 0.32% of 350,000 active; in the data active means activation above about 50%
# PfHsp40 rescue: restores yeast growth despite PfHsp40 toxicity; AID 504582; growth rescue, % at 12.5 µM; 0.68% of 340,000 active; S. cerevisiae expressing PfHsp40, growth rescue, ATP luminescence; in the data active means growth rescue above about 28%, passing the limit was not always enough;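 further: yeast W303a lacking pdr1 and pdr3 grown in galactose medium; growth measured after three days at 30 °C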
# PrPC surface inh: reduces human prion protein on the cell surface. P04156. cell surface PrPC, TR-FRET read-out. inhibition, % at 13.8 µM. 0.43% of 370,000 active. AID 720596; in the data active means inhibition above about 24%; further: 0% = median of the test wells and 100% = reference compound wells
# PrPC confirm: confirmation of inhibitors of cell surface human prion protein; shares compounds with PrPC surface inh; cell surface PrPC level, TR-FRET; inhibition, % at 13.8 µM; 65% of 1,500 active; AID 743200; in the data active means inhibition above about 25%
# LD9 tox: counter-screen for PrPc inhibitors: cytotoxicity in LD9 cells; shares compounds with PrPC surface inh; luminescence viability; inhibition, % at 13.8 µM; 29% of 1,500 active; AID 743201; in the data active means inhibition above about 9.5%
# Numbers without * were called inactive; i = inactive; / = not tested or not shown. Most compounds without a hit are left out; they make up all but 1.8% or so of the library.
SMILES,PriA SSB inh,PrP 5UTR inh,MazF activator,PfHsp40 rescue,PrPC surface inh,PrPC confirm,LD9 tox
CC(NC(=O)c1sc2ccccc2c1Cl)C1CCCO1 (centres undefined),-18,-56,6,0,38*,44*,-4
COC(=O)C1=NNC2(c3ccc(Cl)cc3)C(=O)N(c3ccccc3)C(=O)C12 (centres undefined),1,-7,-1,-1,6,/,/
O=C(NC1CCCCCCC1)c1cnccn1,-21,-13,3,0,-3,/,/
OC(COc1ccc2ccccc2c1Br)Cn1cnc(-c2ccccc2)c1 (centres undefined),1,-10,-8,1,65*,84*,1
Cc1sc2ncnc(Sc3ccccc3C(=O)O)c2c1C,-4,-18,5,0,94*,121*,-1
CCc1nc(SCC(=O)N2c3ccccc3Sc3ccccc32)c2ccccc2n1,-11,-24,-9,0,46*,89*,-8
CCOC(=O)C(C)Sc1nc(-c2ccco2)cc(C(F)(F)F)c1C#N (centres undefined),3,0,-2,1,33*,49*,-1
S=c1[nH]nc(-c2cc3c(s2)-c2ccccc2CC3)o1,-37,-11,-9,-1,-5,/,/
O=C(O)c1ccccc1Sc1ncnc2sc3c(c12)CCC3,2,-33,-5,0,45*,63*,-9
Cc1cccc(C)c1NS(=O)(=O)c1ccc(-c2cnc(C3CC3)o2)cc1,-5,30,2,283*,25*,14,29*
Cc1ccc2cccc(NS(=O)(=O)c3ccccc3)c2n1,1,/,5,/,34*,67*,71*
COc1ccc(CCNC(=O)CS(=O)Cc2nc(-c3ccccc3F)oc2C)cc1OC (centres undefined),2,-29,8,0,0,/,/
CC(C)OC(=O)c1cn(-c2ccccc2)nc1-c1ccc2c(c1)OCCO2,-16,-20,-4,2,8,/,/
CC(C)CN(C1CCS(=O)(=O)C1)S(=O)(=O)c1ccc2ccccc2c1 (centres undefined),-6,-5,3,-1,8,/,/
COc1ccc2c(NCc3ccccc3OC)c(C#N)cnc2c1,-9,/,/,/,/,/,/
O=C(NC1CC1)C1CCCN(C(=O)Nc2ccc(F)cc2)C1 (centres undefined),-10,-15,-10,2,31*,15,0
CC1OC2CC(=O)OC2C2=C1C(=O)c1c(O)cccc1C2=O (centres undefined),/,/,/,/,81*,93*,99*
C=CC(C)(CC[C@@]1(C)C(C)CC(OC2OC(C)C(OC3OC(COC(C)=O)C(O)C(O)C3O)C(O)C2O)[C@@]2(C)C(C)=CCCC12)OC1OC(C)C(O[C@@H]2O[C@@H](C)C(O)C(O)[C@H]2O)C(O)C1O (some centres undefined),-3,/,/,/,/,/,/
N#Cc1ccc(/C=N/NC(=S)Nc2ccc(S(=O)(=O)N3CCOCC3)cc2)cc1,i,-5,5,0,3,/,/
COC(=O)Nc1ccc(S(=O)(=O)N2c3ccccc3CCC2C)cc1 (centres undefined),-5,-40,-9,1,28*,8,4
Cc1ccccc1N1CCN(C(=O)COc2cc(=O)n(C)c3ccccc23)CC1,/,/,/,/,5,/,/
Cc1cc2ccccc2n1CCNC(=O)c1cccs1,17,-8,-15,0,33*,25*,-5
O=C(CCn1c(=O)sc2ccccc21)NCCC1=CCCCC1,-8,-16,-11,1,4,/,/
CN(Cc1ccccc1)C1(CNC(=O)CCC(F)(F)F)Cc2ccccc2C1,-5,-16,-2,0,26*,15,0
CN(C)S(=O)(=O)c1ccc(N2CCCC2)c(C(=O)Nc2ccccc2)c1,-4,-23,1,0,42*,41*,-10
SMILES,PriA SSB inh,PrP 5UTR inh,MazF activator,PfHsp40 rescue,PrPC surface inh,PrPC confirm,LD9 tox
O=C(Cc1ccc(-n2c(=O)c3ccccc3n(Cc3ccccc3F)c2=O)cc1)NCC1CCCO1 (centres undefined),1,-23,-33,-2,67*,4,-4
COc1cccc(/C=C2\N=C(c3c(-c4ccccc4)noc3C)OC2=O)c1,3,-46,1,-2,0,/,/
COc1ccc(C(=O)NNC(=O)C(Cc2ccc(O)cc2)NC(=O)c2ccccc2NC(=O)c2ccc(OC)cc2)cc1 (centres undefined),4,1,22,0,119*,2,-4
N#CC(=Cc1ccc(O)cc1)C(N)=C(C#N)C#N,-17,47,-40,1,64*,7,-4
CCOC(=O)c1c(NC(=S)Nc2ccccc2)sc2c1CCC2,-7,/,/,/,/,/,/
CCNC(=O)CN(c1ccccc1)S(=O)(=O)c1ccc(Cl)cc1,-8,-30,12,1,1,/,/
COc1ccc(CC(N)c2csc(Nc3ncccn3)n2)cc1 (centres undefined),/,/,/,/,38*,38*,3
Cc1ccc(Cc2c(-c3ccc(C#N)cc3)nc3ccc(Br)cn23)cc1,/,/,-17,/,42*,47*,2
Clc1ccc(-n2ncc3c(NCc4cccs4)ncnc32)cc1,-11,-31,40,0,-2,/,/
O=C(N/N=C/c1cc(Cl)ccc1O)c1ccncc1,/,9,-85,0,6,/,/
CC(=O)OC[C@]12CC[C@H]3[C@@](C)(CC[C@H]4C(C)(C)CCC[C@]34C)[C@@H]1CC(C1=CC(=O)OC1O)O2 (some centres undefined),/,/,/,/,54*,83*,99*
CC(C)(C)c1ccc(OCCC(=O)Nc2cccc(S(=O)(=O)N3CCCCC3)c2)cc1,-7,0,1,1,24*,20,-1
COc1ccc(C(N)c2csc(Nc3ncccn3)n2)cc1 (centres undefined),/,/,/,/,36*,18,-6
CCOC(=O)CSc1nc(COc2ccccc2)nc2ccccc12,1,-4,11,-1,59*,60*,8
C[C@@]12C(=O)Nc3ccc(Cl)cc3C(=O)N1[C@H]1c3cc(Cl)ccc3OC[C@@H]1[C@@H]2c1ccccc1,-2,-5,-11,-1,26*,16,-8
CCSc1nnc2ccc(-c3ccc(C)cc3)nn12,-19,-14,8,1,42*,-12,-8
CC1CCN(C2=C(NS(=O)(=O)c3ccc(Cl)cc3)C(=O)c3ccccc3C2=O)CC1,-12,-19,-3,0,-15,/,/
Cc1ccc(F)cc1NC(=O)c1c(-c2ccccc2)noc1C,-30,-19,2,1,-3,/,/
Cc1cc(N2CCCC2=O)cc(C)c1S(=O)(=O)NCCOc1ccc(C(C)(C)C)cc1,-2,-3,-1,12,32*,29*,8
N#Cc1cccc(NC(=O)c2cc(C3CCCCN3S(=O)(=O)c3ccccc3)on2)c1 (centres undefined),/,/,/,/,26*,17,-2
C(=NNc1ccccn1)c1c[nH]c2ccccc12,15,/,/,/,/,/,/
CC(=O)OCCn1c(C)[n+](CCOC(C)=O)c2cc(Cl)c(Cl)cc21,-12,-20,-18,/,-8,/,/
CSC1CC2CCC(C1)N2C(=O)c1cc2cc(F)ccc2s1 (centres undefined),-4,/,/,/,/,/,/
CCc1nc(SCC(=O)Nc2nc3c(s2)CCCC3)c2ccccc2n1,-12,-8,-1,0,30*,72*,-9
Cc1nc(SCC(=O)N2CCOCC2)c2c3c(sc2n1)CCC3,-7,-16,7,-2,8,/,/
CCOC(=O)C1CCN(c2c(C#N)cnc3ccc(OCC)cc23)CC1,-44,/,/,/,/,/,/
